# Measured values taken from PubChem BioAssay (Tox21).
# Records with an inconclusive call do not appear. Unmarked numbers belong to inactive results. Calls follow the shape of the dose curve; as a rule, active = well fitted cell-killing curve with a large enough effect in the repeat runs; inconclusive = weak or mixed curves, or effect the other way; inactive = no such curve, though single readings can be large or run the other way.
# Test: qHTS assay to identify small molecule antagonists of the retinoid-related orphan receptor gamma (ROR-gamma) signaling pathway - cell viability counter screen (AID 1159520); also: nearly all actives have a fitted effect of over 50% in size
# Settings: Tet-on RORgamma CHO cells viability, ATP luminescence, 16 h; series mostly up to 92.4 µM; activity, negative = cytotoxicity: at the top concentration
# Procedure, shortened: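 Tet-on ROR gamma CHO cells (1,000/well) were plated 4 hr, given compounds in DMSO for 2 hr at 37 C, then induced with 1 uM final doxycycline for 16 hr. Viability was read as ATP by CellTiter-Glo luminescence after 30 min.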
# % is scaled to controls: 0 for no effect and ±100 for the full control effect.
row,SMILES,"activity, negative = cytotoxicity"
1,OCCCCC(O)CO (stereo not drawn),7.76%
2,CCCCCCCCC(=O)Cl,-10.5%
3,ClCCCl,3.57%
4,CC(C)CCCCOC(=O)c1ccccc1C(=O)OCCCCC(C)C,-11.2%
5,C=COCCOCCOCCOC=C,2.11%
6,c1ccc2nccnc2c1,4.18%
7,O=C(NCCc1c[nH]c2ccccc12)c1cccnc1,0.954% [at 42.5 µM]
8,CCCCCCCCC1CCC(=O)O1 (stereo not drawn),2.4%
9,CC1COc2ccccc2N1 (stereo not drawn),2.93%
10,CCCCNC1CC(C)(C)NC(C)(C)C1,5.83%
11,C#CC(C)N(C)C(=O)Nc1ccc(Cl)cc1 (stereo not drawn),0.651%
12,CN1C(C)(C)CCCC1(C)C,-0.663% [at 42.5 µM]
13,O=S(=O)(O)c1cc(O)c2ccc(Nc3ccccc3)cc2c1,8.18%
14,CC(C)c1ccc2cc(C(C)C)ccc2c1,3.4%
15,O=C(c1ccc(O)cc1)c1ccc(O)c(O)c1O,-8.23%
16,CC(C)(C)c1nnc(NS(=O)(=O)c2ccc(N)cc2)s1,-1.14% [at 42.5 µM]
17,C[C@@H]1O[C@@H](O[C@@H]2[C@@H](O)[C@H](OCCc3ccc(O)c(O)c3)O[C@H](CO[C@@H]3O[C@H](CO)[C@@H](O)[C@H](O)[C@H]3O)[C@H]2OC(=O)/C=C/c2ccc(O)c(O)c2)[C@H](O)[C@H](O)[C@H]1O,-13.8%
18,CC(C)CC(=O)O,-1.28%
19,Cc1cccc(OCC(O)CNC(C)(C)C)c1C (stereo not drawn),5.07% [at 42.5 µM]

row,SMILES,"activity, negative = cytotoxicity"
1,CCCC(=O)C(C)=O,5.46%
2,O=S(=O)(O)c1ccc2cc(O)c(S(=O)(=O)O)cc2c1,-6.01%
3,CCCOC(OCCC)OCCC,2.79%
4,COc1cc(N)ccc1C,1.02%
5,COc1cc(NS(=O)(=O)c2ccc(N)cc2)nc(OC)n1,-0.696% [at 42.5 µM]
6,CC(C)(C)c1cc(CCC(=O)NN)cc(C(C)(C)C)c1O,-3.31%
7,CC(N)C(=O)OC(C)(C)Cc1ccc(Cl)cc1 (stereo not drawn),-3.65% [at 42.5 µM]
8,CCCN1C[C@H](CSC)C[C@@H]2c3cccc4[nH]cc(c34)C[C@H]21,0.0553% [at 42.5 µM]
9,CC(C(=O)O)c1ccc2c(c1)CC(=O)c1ccccc1S2 (stereo not drawn),1.47% [at 42.5 µM]
10,CC(C)C(=O)OCCc1ccccc1,1.51%
11,COCCOC(=O)C1=C(C)NC(C)=C(C(=O)OC(C)C)C1c1cccc([N+](=O)[O-])c1 (stereo not drawn),-1.95% [at 42.5 µM]
12,COc1cc2c(cc1OC)[C@@H]1CC(=O)[C@@H](CC(C)C)CN1CC2,-1.25% [at 42.5 µM]
13,C=CCCCCCCCCCCCC,9.11%
14,Cc1cc2cc3c(C)cc(=O)oc3c(C)c2o1,-3.17% [at 42.5 µM]
15,CC1=CCC(C(C)C)=CC1,2.36%
16,Cc1ccc(S(=O)(=O)O)c(C)c1,10.9%
17,Nc1ccc([N+](=O)[O-])c(N)c1,-18.1%
18,Cc1ccccc1N=O,0.794%
19,CC[C@H](C)C(=O)O[C@H]1C[C@H](O)C=C2C=C[C@H](C)[C@H](CC[C@@H](O)C[C@@H](O)CC(=O)O)[C@H]21,1.45%
